# Inconclusive results are not listed. This is one part of the list. Activity calls are given as the source filed them.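 The calls were made as follows, unless noted: active = GFP response above 150% of the DMSO level; inconclusive = fewer than 70 events counted for a yeast strain; inactive = the rest.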
# Legend:
# [1] = yeast TOR pathway RPL19A-GFP modulators, primary screen, cell-based, S. cerevisiae, multiplex flow cytometry (AID 1862; in the data active = percent of DMSO control GFP below about 86%;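 also: lower values mimic rapamycin by blocking the RPL19A rise seen in DMSO cells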); conditions: S. cerevisiae RPL19A-GFP strain, flow cytometry fluorescence, 3 h; at 10 µM; stronger effect = lower value
# [2] = modulators of MEP2-GFP levels in yeast, primary screen, S. cerevisiae, multiplex flow cytometry (AID 1867;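 active = GFP response, as percent of the DMSO control, above the screen-wide mean plus 3 SD, about 139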;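 also: median GFP channel fluorescence of barcode-gated MEP2-GFP cells measured by flow cytometry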); conditions: S. cerevisiae MEP2-GFP strain, 3 h, at 10 µM, stronger effect = higher value, 100% means same as DMSO wells
# [3] = modulators of CIT2-GFP expression in yeast, primary screen, S. cerevisiae, GFP fusion, multiplex flow cytometry (AID 1870;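 active = percent response above a set limit, the screen-wide mean plus 3 SD, cut at about 130% in these data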;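 also: barcoded CIT2-GFP strain pooled with four other GFP strains with rapamycin as positive control; median GFP fluorescence per well over plate mean of DMSO wells so 100% = DMSO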); conditions: 3 h, at 10 µM, stronger effect = higher value
# [4] = modulators of LAP4-GFP expression in yeast, primary screen, S. cerevisiae, multiplex flow cytometry (AID 1873;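 active = GFP signal, as percent of the solvent control, above the screen mean plus 3 SD, about 149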); conditions: 3 h, at 10 µM, stronger effect = higher value
# [5] = modulators of AGP1-GFP expression in yeast TOR pathway, primary screen, cell-based, multiplex flow cytometry, S. cerevisiae (AID 1887;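 active = GFP signal above the screen-wide mean plus 3 SD, that is over about 124.5% of the solvent control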;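 also: AGP1-GFP fusion strain of S. cerevisiae within a five-strain barcoded multiplex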); conditions: 3 h, at 10 µM, stronger effect = higher value
# [6] = RPL19A-GFP modulators, yeast TOR pathway, confirmation, cell-based, S. cerevisiae, flow cytometry, cherry picks, mother/daughter gates (AID 2270;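 active = GFP response below 50% of the DMSO control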); conditions: S. cerevisiae RPL19A-GFP strain, 3 h, at 10 µM, stronger effect = lower value, 100 = same GFP as DMSO wells
# [7] = LAP4-GFP expression modulators in yeast, confirmation, cell-based, cherry picks, flow cytometry, mother/daughter gates (AID 2271;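 active = GFP response above 150% of the DMSO control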;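 also: ratio of sample to DMSO plate mean so 100% equals DMSO level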); conditions: S. cerevisiae LAP4-GFP strain, 3 h, at 10 µM, stronger effect = higher value, 100 means same as DMSO control
# [8] = modulators of MEP2-GFP levels in yeast, confirmation, S. cerevisiae, flow cytometry GFP, cherry picks (AID 2272;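 active = GFP response above 150% of the DMSO control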;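 also: ratio of well signal to plate DMSO mean so 100% equals DMSO level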); conditions: S. cerevisiae MEP2-GFP strain, 3 h, at 10 µM, stronger effect = higher value
# [9] = AGP1-GFP expression modulators, hit retest, confirmation, cell-based, flow cytometry, S. cerevisiae, cherry picks (AID 2273);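 also: median GFP channel fluorescence over the whole cell population gate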; conditions: S. cerevisiae AGP1-GFP strain, 3 h, at 10 µM
# [10] = modulators of CIT2-GFP expression in yeast, confirmation, S. cerevisiae, GFP fusion, cherry picks, mother/daughter gates (AID 2274); conditions: S. cerevisiae CIT2-GFP strain, flow cytometry, 3 h, at 10 µM, stronger effect = higher value
# [11] = inhibitors of CD8+ T cell-vesicle binding, pilot screen, LFA-1/ICAM-1 modulator project, MLPCN validation set, flow cytometry (AID 2523;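 active = response below a set limit, under 55% cells CD8-positive and vesicle-bound, and CD8 cells' 90th-percentile brightness under 279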;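 as to vesicle binding response: mean PE anti-B7-1 fluorescence of CD8+ cells relative to row control; 100% = QL9-loaded vesicles with DMSO vehicle in the same plate row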); conditions: 2C mouse CD8+ T cells, at 7 µM, stronger effect = lower value; double positive events: measured here: CD8+/vesicle+ event percentage
# [12] = target: Integrin beta-1 (Homo sapiens) + Integrin alpha-4 (Homo sapiens) (UniProt P13612+P05556); assay: inhibition of HUTS-21 binding to VLA-4, pilot screen, VLA-4 allosteric modulator project, U937 cells, HUTS-21 mAb, flow cytometry, validation set (AID 2674;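 active = inhibition above 50%, about 3 SD of the validation set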;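 also: antibody binding induced by the VLA-4 ligand LDV present at three times its Kd; 0% = LDV ligand with antibody and no compound and 100% = antibody without LDV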); conditions: HUTS-21 LIBS mAb binding, at 6.7 µM, stronger effect = higher value, binding induced by LDV ligand
# [13] = superoxide lowering in aged yeast cells, pilot screen, validation compound set (AID 2706;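 active = superoxide response below 65% of plate, a cut near 3 SD across the whole screen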;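 also: yeast exposed to compound for one week at 30 degrees C before staining; 100% = mean of all compound wells on the same plate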); conditions: S. cerevisiae aging, superoxide DHE fluorescence; at 10 µM; stronger effect = lower value
# [14] = target: Beta-adrenergic receptor kinase 1 (Homo sapiens) (UniProt P25098); assay: GRK2 binders displacing RNA aptamer, biochemical, validation, human GRK2, bead flow cytometry (AID 488806;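 active = aptamer binding inhibition above 30%, about 3 SD of noise from non-fluorescent compounds; inactive = inhibition at or below 30%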); conditions: bead-bound GRK2, FAM-aptamer displacement, at 10 µM, stronger effect = higher value
# [15] = target: Beta-2 adrenergic receptor (Homo sapiens) (UniProt P07550); assay: beta2AR agonists driving receptor internalization, pilot screen, cell-based, FAP fluorogen, flow cytometry, validation set (AID 504459;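 active = percent response above 42, roughly 3 SD of non-fluorescent test compounds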;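 also: agonist-driven loss of surface beta2AR via internalization measured by FAP dye flow cytometry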); conditions: Am2.2-beta2AR cells, FAP surface receptor flow cytometry; at 10 µM; stronger effect = higher value
# [16] = target: AP-2 complex subunit beta (Homo sapiens) (UniProt P63010); assay: inhibitors of arrestin peptide binding to AP2, pilot screen, biochemical, validation set, GST-AP2 beads, flow cytometry (AID 504541;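 active = inhibition above 54%, about 3 SD of non-fluorescent compounds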;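 also: AP2 carries R879A mutation and is captured from E. coli lysate; bead-bound FITC arrestin peptide fluorescence measuring arrestin peptide binding to AP2; 0% = DMSO wells and 100% = excess unlabeled arrestin peptide control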); conditions: FITC arrestin peptide, at 10 µM, stronger effect = higher value, AP2 beta2 appendage fragment, R879A mutant
# [17] = yeast V-ATPase proton transport modulators, S. cerevisiae, pHLuorin, HTS validation (AID 504600; in the data active = response above about 15%;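 also: plate controls were DMSO for no effect and reference compound for full effect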); conditions: S. cerevisiae pHLuorin cytosolic pH, at 10 µM, stronger effect = higher value
# [18] = test system: anti-desmoglein-3 scFv antibody binding to human DSG3; assay: inhibitors of anti-DSG3 scFv binding to DSG3, pilot screen, biochemical, validation compound set, bead-based, flow cytometry (AID 588368;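 active = binding below the plate cutoff, the plate median minus 3 SD, with a reading above zero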;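 also: signal is the median channel fluorescence of bead-bound GFP antibody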); conditions: Protein G beads, DSG3-Fc, scFv-GFP binding, at 10 µM, stronger effect = lower value
# [19] = inhibitors of fungal efflux pumps CDR1, CDR2, MDR1, pilot screen, validation compound set, multiplex, phenotypic (AID 588506;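 active = efflux inhibition above 0.42, the validation set average plus 4 SD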;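 also: Nile Red retained in cells so higher fluorescence means more efflux inhibition; 0 = negative control wells and 1 = enniatin B 25 µM full block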); conditions: S. cerevisiae pump-expressing triplex, Nile Red efflux flow cytometry; at 10 µM; stronger effect = higher value; the pumps come from Candida albicans
# [20] = target: ATP-binding cassette sub-family B member 6 (Homo sapiens) (UniProt Q9NP58); assay: ABCB6 transporter inhibitors, pilot screen, K562-ABCB6 cells, flow cytometry, validation set (AID 588550;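 active = inhibition above the screen-wide mean plus 3 SD, about 51%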;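 also: 0% = DMSO wells and 100% = benzethonium chloride 70 µM positive control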); conditions: K562-ABCB6 porphyrin accumulation, 1 h, at 10 µM, stronger effect = higher value
# [21] = promoters of myeloid differentiation in arrested cells, primary screen, cell-based, GFP/MAC1 double positive, flow cytometry, validation set (AID 588685;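 active = differentiation response of at least 50%, scaled between solvent and reference control, from cells with both markers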;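 also: compound exposure lasts four days before antibody staining and flow analysis; 0% = DMSO wells and 100% = 5 µM fulvestrant positive control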); conditions: ER-HoxA9 marrow cells, stronger effect = higher value, normalized: vehicle 0, fulvestrant 100
# [22] = target: Regulator of G-protein signaling 16 (Homo sapiens) (UniProt O15492); assay: modulators of RGS–Galpha-o binding, primary screen, biochemical, multiplexed beads, flow cytometry, RGS4/7/8/16/19 (AID 1504); conditions: multiplexed bead flow cytometry, measured here: RGS16 interaction, at 10 µM;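 also: fluorescently labeled Galpha-o bound to GDP with aluminium fluoride binding biotinylated RGS beads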
# [23] = target: Regulator of G-protein signaling 19 (Homo sapiens) (UniProt P49795); assay: as above; conditions: multiplexed bead flow cytometry, measured here: RGS19 interaction, at 10 µM
# [24] = target: Regulator of G-protein signaling 7 (Homo sapiens) (UniProt P49802); assay: as above; conditions: multiplexed bead flow cytometry, measured here: RGS7 interaction, at 10 µM
# [25] = target: Regulator of G-protein signaling 8 (Homo sapiens) (UniProt P57771); assay: as above; conditions: multiplexed bead flow cytometry, measured here: RGS8 interaction, at 10 µM
# [26] = disruption of biotin probe capture by avidin, counter-screen for RGS protein interaction modulators, biochemical, flow cytometry, bead-based (AID 1783;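 active = inhibition above 50%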;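 also: median green fluorescence of gated singlet beads compared with DMSO control wells; 0% = DMSO wells and 100% = complete loss of bead fluorescence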); conditions: streptavidin beads, fluorescein-biotin binding; at 10 µM, stronger effect = higher value
# [27] = target: Guanine nucleotide-binding protein G(o) subunit alpha (Homo sapiens) (UniProt P09471); assay: RGS8-Galphao binding modulators, confirmation, biochemical, multiplexed bead flow cytometry, single concentration (AID 1836; in the data active = binding response below about 72% or above about 130%; inactive = in between;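 also: Galphao activated as GDP AlF4 complex before binding bead RGS8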); conditions: bead-based flow cytometry RGS8-Galphao binding, fluorescence; at 10 µM; actives lie on both sides
# [28] = target: Guanine nucleotide-binding protein G(o) subunit alpha (Homo sapiens) (UniProt P09471); assay: RGS7-Galphao binding modulators, confirmation, biochemical, multiplexed bead flow cytometry, single concentration (AID 1837; in the data active = response below about 75% or above about 130%; inactive = in between;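 also: fluorescent Galphao activated with GDP and aluminum fluoride binding bead-coupled RGS7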); conditions: bead-based flow cytometry RGS7-Galphao binding; at 10 µM; actives lie on both sides
# [29] = target: Regulator of G-protein signaling 16 (Homo sapiens) + Guanine nucleotide-binding protein G(o) subunit alpha (Homo sapiens) (UniProt O15492+P09471); assay: modulators of RGS16-Galphao protein binding, confirmation, biochemical, single concentration, multiplexed bead flow cytometry (AID 1838; in the data active = response below about 74% or above about 130%; inactive = in between;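 also: Galphao activated as the GDP aluminium fluoride complex binding bead-coupled RGS16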); conditions: bead-based flow cytometry, at 10 µM, actives lie on both sides
# [30] = target: Guanine nucleotide-binding protein G(o) subunit alpha (Homo sapiens) (UniProt P09471); assay: modulators of RGS4-Galphao protein binding, confirmation, biochemical, single concentration, multiplexed bead flow cytometry (AID 1840; in the data active = binding response below about 74% or above about 130%; inactive = in between); conditions: at 10 µM, actives lie on both sides
# [31] = target: Guanine nucleotide-binding protein G(o) subunit alpha (Homo sapiens) + Regulator of G-protein signaling 19 (Homo sapiens) (UniProt P09471+P49795); assay: regulators of RGS19-Galphao binding, confirmation, biochemical, single point, multiplexed bead flow cytometry (AID 1841; in the data active = response below about 50% or above about 160%; inactive = in between;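 also: 100% = no compound control and 0% = blank background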); conditions: bead-based flow cytometry RGS19-Galphao binding; at 10 µM; actives lie on both sides
# [32] = measured here: daughter cell gate
# [33] = measured here: mother cell gate
# [34] = measured here: daughter cell gate response
# [35] = measured here: mother cell gate response
# Chain of Guanine nucleotide-binding protein G(o) subunit alpha (Homo sapiens) (P09471 whole entry, looked up): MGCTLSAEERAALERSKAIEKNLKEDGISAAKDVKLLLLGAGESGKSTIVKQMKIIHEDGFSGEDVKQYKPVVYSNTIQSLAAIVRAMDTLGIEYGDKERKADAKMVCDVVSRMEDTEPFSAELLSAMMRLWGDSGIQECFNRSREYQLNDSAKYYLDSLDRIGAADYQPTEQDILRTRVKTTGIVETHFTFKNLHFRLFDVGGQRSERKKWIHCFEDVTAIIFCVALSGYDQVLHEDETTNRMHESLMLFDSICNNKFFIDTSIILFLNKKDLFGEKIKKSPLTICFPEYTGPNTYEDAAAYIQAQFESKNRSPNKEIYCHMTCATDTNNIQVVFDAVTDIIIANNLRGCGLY
# Chain of ATP-binding cassette sub-family B member 6 (Homo sapiens) (Q9NP58 whole entry, looked up): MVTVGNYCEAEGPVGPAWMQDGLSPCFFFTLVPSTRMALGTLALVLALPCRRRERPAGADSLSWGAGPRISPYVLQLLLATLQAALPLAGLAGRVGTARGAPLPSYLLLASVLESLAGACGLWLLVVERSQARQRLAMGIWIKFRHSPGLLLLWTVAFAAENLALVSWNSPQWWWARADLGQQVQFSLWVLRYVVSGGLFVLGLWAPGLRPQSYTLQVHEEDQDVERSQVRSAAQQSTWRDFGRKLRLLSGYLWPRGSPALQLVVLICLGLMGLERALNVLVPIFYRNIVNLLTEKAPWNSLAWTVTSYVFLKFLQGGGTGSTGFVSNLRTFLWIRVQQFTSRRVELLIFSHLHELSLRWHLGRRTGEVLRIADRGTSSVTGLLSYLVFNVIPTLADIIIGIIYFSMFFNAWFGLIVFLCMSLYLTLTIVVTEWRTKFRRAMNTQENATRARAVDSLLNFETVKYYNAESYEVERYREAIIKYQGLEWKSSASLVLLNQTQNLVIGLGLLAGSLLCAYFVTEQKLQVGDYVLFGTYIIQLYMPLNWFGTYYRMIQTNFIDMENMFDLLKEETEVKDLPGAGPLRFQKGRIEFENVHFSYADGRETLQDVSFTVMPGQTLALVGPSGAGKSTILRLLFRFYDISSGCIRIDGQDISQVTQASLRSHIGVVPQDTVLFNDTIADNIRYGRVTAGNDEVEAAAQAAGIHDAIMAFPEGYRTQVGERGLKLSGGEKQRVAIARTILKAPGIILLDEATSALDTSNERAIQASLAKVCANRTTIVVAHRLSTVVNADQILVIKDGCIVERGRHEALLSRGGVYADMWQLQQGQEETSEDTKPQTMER
# Chain of AP-2 complex subunit beta (Homo sapiens) (P63010 whole entry, looked up, the tested form may be a part, one chain of several): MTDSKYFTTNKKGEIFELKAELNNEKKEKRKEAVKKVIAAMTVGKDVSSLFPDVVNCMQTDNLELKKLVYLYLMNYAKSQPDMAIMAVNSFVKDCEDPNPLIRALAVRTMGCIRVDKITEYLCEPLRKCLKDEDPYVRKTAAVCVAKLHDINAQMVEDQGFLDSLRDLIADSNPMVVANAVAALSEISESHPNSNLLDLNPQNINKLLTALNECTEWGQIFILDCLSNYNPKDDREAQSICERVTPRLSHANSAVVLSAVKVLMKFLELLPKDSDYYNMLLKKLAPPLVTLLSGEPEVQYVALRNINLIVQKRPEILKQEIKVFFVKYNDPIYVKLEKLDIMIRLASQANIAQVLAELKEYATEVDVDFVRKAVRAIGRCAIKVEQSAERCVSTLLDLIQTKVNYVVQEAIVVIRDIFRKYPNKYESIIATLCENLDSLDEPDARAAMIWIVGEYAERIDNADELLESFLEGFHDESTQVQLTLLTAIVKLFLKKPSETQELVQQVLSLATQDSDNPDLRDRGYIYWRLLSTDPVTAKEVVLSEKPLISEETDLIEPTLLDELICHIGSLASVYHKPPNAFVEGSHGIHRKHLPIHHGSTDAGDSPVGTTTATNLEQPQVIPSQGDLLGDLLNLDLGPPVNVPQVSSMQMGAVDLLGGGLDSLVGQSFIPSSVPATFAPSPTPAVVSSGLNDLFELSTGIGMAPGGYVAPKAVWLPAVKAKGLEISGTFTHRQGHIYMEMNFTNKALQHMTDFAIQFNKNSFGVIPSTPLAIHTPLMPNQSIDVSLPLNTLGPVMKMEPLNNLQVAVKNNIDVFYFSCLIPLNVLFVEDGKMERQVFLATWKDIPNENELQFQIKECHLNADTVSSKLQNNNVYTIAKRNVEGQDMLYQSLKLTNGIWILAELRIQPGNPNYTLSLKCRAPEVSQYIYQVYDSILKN
# Chain of Integrin beta-1 (Homo sapiens) + Integrin alpha-4 (Homo sapiens) (P05556 whole entry, looked up): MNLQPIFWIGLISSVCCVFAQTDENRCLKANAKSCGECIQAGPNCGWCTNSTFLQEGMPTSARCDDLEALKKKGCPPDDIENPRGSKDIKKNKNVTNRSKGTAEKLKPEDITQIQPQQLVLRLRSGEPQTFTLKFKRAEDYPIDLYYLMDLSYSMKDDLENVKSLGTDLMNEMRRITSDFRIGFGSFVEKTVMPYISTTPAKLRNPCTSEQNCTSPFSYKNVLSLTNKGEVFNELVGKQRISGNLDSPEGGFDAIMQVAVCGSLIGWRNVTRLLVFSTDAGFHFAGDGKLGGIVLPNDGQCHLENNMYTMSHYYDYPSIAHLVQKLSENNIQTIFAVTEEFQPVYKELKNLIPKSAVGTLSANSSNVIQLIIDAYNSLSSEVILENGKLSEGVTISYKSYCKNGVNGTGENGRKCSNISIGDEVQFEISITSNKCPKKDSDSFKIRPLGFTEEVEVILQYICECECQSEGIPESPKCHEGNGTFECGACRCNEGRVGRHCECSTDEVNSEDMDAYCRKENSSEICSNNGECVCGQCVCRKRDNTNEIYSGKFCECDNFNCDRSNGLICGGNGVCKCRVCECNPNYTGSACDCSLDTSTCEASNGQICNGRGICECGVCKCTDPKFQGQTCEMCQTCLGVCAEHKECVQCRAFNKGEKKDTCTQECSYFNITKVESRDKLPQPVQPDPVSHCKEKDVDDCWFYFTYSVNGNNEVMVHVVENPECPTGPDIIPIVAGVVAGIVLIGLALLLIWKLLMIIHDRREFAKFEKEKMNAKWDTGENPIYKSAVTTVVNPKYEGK
# Chain of Integrin beta-1 (Homo sapiens) + Integrin alpha-4 (Homo sapiens) (P13612 whole entry, looked up): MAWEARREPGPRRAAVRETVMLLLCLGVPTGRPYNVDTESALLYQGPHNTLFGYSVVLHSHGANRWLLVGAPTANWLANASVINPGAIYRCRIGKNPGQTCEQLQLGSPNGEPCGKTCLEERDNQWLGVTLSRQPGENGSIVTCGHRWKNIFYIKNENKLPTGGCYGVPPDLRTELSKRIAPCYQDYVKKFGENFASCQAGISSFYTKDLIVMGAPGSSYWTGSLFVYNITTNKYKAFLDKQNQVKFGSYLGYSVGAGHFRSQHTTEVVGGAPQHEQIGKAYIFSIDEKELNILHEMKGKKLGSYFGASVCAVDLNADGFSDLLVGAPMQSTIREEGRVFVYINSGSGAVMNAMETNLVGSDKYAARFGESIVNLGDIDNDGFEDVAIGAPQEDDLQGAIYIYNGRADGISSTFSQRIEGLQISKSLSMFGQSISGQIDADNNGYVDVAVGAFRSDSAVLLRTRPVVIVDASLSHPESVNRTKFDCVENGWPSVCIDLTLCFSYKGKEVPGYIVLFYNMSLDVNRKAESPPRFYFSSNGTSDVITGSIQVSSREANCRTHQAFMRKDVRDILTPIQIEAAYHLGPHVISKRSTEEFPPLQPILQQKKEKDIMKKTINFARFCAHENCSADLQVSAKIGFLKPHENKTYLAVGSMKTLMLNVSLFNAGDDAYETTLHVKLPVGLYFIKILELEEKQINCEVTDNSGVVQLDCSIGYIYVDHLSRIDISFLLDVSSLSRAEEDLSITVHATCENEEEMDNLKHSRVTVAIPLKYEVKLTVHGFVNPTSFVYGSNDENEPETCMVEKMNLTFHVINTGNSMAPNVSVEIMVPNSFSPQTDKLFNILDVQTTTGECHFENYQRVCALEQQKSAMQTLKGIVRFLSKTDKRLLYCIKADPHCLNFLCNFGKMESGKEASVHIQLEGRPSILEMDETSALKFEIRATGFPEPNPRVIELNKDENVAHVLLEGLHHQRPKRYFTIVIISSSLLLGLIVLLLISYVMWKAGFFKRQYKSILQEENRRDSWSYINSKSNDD
# Chain of Beta-adrenergic receptor kinase 1 (Homo sapiens) (P25098 whole entry, looked up): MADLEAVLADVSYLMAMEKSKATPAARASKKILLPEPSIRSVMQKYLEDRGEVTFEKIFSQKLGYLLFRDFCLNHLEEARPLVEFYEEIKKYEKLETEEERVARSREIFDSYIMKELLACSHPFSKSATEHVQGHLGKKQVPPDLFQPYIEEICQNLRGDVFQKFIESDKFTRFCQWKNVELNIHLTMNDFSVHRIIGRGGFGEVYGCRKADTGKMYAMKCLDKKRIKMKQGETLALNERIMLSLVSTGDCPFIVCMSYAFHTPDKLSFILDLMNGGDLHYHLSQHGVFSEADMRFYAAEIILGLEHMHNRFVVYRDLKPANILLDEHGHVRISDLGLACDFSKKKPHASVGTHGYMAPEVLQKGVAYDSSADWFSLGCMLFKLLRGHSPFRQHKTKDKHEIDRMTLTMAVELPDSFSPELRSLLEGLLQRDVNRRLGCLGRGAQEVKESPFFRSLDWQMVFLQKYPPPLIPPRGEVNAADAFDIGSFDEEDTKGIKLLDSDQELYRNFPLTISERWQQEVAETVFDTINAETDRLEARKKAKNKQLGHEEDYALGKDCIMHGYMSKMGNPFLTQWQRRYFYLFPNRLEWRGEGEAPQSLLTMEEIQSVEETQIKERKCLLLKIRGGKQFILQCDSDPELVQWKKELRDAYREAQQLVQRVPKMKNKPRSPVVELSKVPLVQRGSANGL
# Chain of Beta-2 adrenergic receptor (Homo sapiens) (P07550 whole entry, looked up): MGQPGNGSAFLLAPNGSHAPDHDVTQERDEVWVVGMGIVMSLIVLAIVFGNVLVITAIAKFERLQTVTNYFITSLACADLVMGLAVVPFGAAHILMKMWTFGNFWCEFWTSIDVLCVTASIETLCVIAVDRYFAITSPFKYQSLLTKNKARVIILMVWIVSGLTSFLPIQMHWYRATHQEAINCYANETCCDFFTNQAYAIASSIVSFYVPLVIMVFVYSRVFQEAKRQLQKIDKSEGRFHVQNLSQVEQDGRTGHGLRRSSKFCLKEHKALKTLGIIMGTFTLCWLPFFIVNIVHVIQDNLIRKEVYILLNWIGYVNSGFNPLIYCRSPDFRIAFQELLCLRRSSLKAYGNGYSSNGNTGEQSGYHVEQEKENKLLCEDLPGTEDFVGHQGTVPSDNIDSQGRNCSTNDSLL
smiles,measurement,setting,value
COc1cc2c(cc1OC)C(c1ccccc1)=NCC2,percent of DMSO control GFP,[1],92.2% (inactive)
same,GFP response vs DMSO,[2],144% (active)
same,percent response of DMSO control,[3],103% (inactive)
same,GFP response vs DMSO,[4],84.2% (inactive)
same,"GFP response, % of DMSO",[5],97.7% (inactive)
same,GFP response vs DMSO,[6],98.2% (inactive)
same,GFP response vs DMSO,[6]; [32],97.6%
same,GFP response vs DMSO,[6]; [33],99.7%
same,GFP response relative to DMSO,[7],88.9% (inactive)
same,GFP response relative to DMSO,[7]; [34],88%
same,GFP response relative to DMSO,[7]; [35],87.6%
same,GFP response vs DMSO,[8],100% (inactive)
same,"GFP response, % of DMSO",[9],98.3% (inactive)
same,"GFP response, % of DMSO",[10],103% (inactive)
same,"GFP response, % of DMSO",[10]; [32],106%
same,"GFP response, % of DMSO",[10]; [33],102%
same,double positive events,[11],59.5%
same,vesicle binding response,[11],202% (inactive)
same,inhibition,[12],2.58% (inactive)
same,superoxide response (% of plate),[13],93.7% (inactive)
same,aptamer binding inhibition,[14],3% (inactive)
same,response,[15],2.38% (inactive)
same,inhibition,[16],6.17% (inactive)
same,response,[17],-0.17% (inactive)
same,binding (% of control),[18],99% (inactive)
same,efflux inhibition (fraction of control),[19],0.34 (inactive)
same,inhibition,[20],6% (inactive)
same,differentiation response,[21],1.64% (inactive)
Oc1ccc(N=Nc2nccs2)c(O)c1,RGS16–Galpha-o binding response,[22],-16.2%
same,RGS19–Galpha-o binding response,[23],158%
same,RGS7–Galpha-o binding response,[24],270%
same,RGS8–Galpha-o binding response,[25],6.26%
same,inhibition,[26],-1.7% (inactive)
same,binding response (% of control),[27],99% (inactive)
same,response (percent of control binding),[28],96.5% (inactive)
same,response (% of control binding),[29],97.6% (inactive)
same,binding response (% of control),[30],98.7% (inactive)
same,response (percent of control binding),[31],99.6% (inactive)
CCN(CC)CCn1cnc2c1c(=O)n(CCOC(=O)c1cc(OC)c(OC)c(OC)c1)c(=O)n2C,RGS16–Galpha-o binding response,[22],147%
same,RGS19–Galpha-o binding response,[23],76.4%
same,RGS7–Galpha-o binding response,[24],13%
same,RGS8–Galpha-o binding response,[25],131%
same,inhibition,[26],-0.6% (inactive)
same,binding response (% of control),[27],104% (inactive)
same,response (percent of control binding),[28],103% (inactive)
same,response (% of control binding),[29],104% (inactive)
same,binding response (% of control),[30],105% (inactive)
same,response (percent of control binding),[31],108% (inactive)
C[C@]12C[C@H](O)[C@H]3[C@@H](CCC4=CC(=O)CC[C@@]43C)[C@@H]1CC[C@@H]2C(=O)CO,percent of DMSO control GFP,[1],96.3% (inactive)
same,GFP response vs DMSO,[2],110% (inactive)
same,percent response of DMSO control,[3],112% (inactive)
same,GFP response vs DMSO,[4],78.1% (inactive)
same,"GFP response, % of DMSO",[5],101% (inactive)
same,GFP response vs DMSO,[6],98.2% (inactive)
same,GFP response vs DMSO,[6]; [32],98.9%
same,GFP response vs DMSO,[6]; [33],98.7%
same,GFP response relative to DMSO,[7],94.1% (inactive)
same,GFP response relative to DMSO,[7]; [34],94.4%
same,GFP response relative to DMSO,[7]; [35],94%
same,GFP response vs DMSO,[8],98.3% (inactive)
same,"GFP response, % of DMSO",[9],96.4% (inactive)
same,"GFP response, % of DMSO",[10],105% (inactive)
same,"GFP response, % of DMSO",[10]; [32],105%
same,"GFP response, % of DMSO",[10]; [33],106%
same,double positive events,[11],70.2%
same,vesicle binding response,[11],222% (inactive)
same,inhibition,[12],31.7% (inactive)
same,superoxide response (% of plate),[13],103% (inactive)
same,aptamer binding inhibition,[14],4% (inactive)
same,response,[15],4.9% (inactive)
same,inhibition,[16],-0.36% (inactive)
same,response,[17],6.31% (inactive)
same,binding (% of control),[18],104% (inactive)
same,efflux inhibition (fraction of control),[19],-0.56 (inactive)
same,inhibition,[20],12% (inactive)
same,differentiation response,[21],4.91% (inactive)

# Source: PubChem BioAssay
